Laboratory results taken from PubChem BioAssay (EPA / NIEHS).
Several values for one entry are separate records, joined by “and”; a condition that tells them apart may be missing. Equal values may be shown once. Records with an inconclusive call do not appear. More than one record can exist for a structure, and the calls need not agree. Activity calls are given as the source filed them. The calls were made as follows, unless noted: active = hit-call score of the fitted dose curve at least 0.9, where 1 is the maximum; inactive = score below 0.9.

Key:
[1] = molecular target: Estrogen-related receptor gamma (Homo sapiens) (UniProt P62508); assay: ATG_ERRg_TRANS: Attagene TRANS-FACTORIAL HepG2 Assay for human Estrogen-Related Receptor gamma (ERRg) (AID 2282977; active = hit-call score of the fitted dose curve at least 0.9, where 1 is the maximum;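 also: hits increase reporter signal over DMSO so potencies reflect activators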); details: HepG2 Attagene TRANS reporter, ERRg transactivation
Sequence of Estrogen-related receptor gamma (Homo sapiens) (P62508 whole entry, looked up, the tested form may be a part): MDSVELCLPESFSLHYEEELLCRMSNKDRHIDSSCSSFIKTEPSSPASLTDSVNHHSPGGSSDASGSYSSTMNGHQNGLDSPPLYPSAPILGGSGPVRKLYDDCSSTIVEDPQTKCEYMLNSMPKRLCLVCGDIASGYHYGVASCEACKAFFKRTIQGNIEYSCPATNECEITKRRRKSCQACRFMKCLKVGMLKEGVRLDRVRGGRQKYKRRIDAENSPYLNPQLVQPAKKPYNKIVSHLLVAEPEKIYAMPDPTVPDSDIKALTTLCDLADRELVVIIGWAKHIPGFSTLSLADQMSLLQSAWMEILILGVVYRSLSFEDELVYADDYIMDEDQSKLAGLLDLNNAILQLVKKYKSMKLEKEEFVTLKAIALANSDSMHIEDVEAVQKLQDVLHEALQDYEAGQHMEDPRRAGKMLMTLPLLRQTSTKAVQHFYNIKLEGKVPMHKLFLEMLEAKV
Outline: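 Transfect HepG2 with multiple GAL4-UAS reporter transcription units; dose chemicals 24 h; isolate RNA, reverse-transcribe with oligo(dT), PCR-amplify, label with 6-FAM, digest with HpaI; size fragments by capillary electrophoresis. DMSO serves as negative control.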

[2] = BSK_3C_TissueFactor: BioMAP Diversity Plus: 3C Assay for Tissue Factor Biomarker Activity (AID 2282997); details: BioMAP 3C HUVEC, tissue factor biomarker readout; actives raise or lower the signal
Outline: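 ELISA read-out of Tissue Factor levels on human umbilical vein endothelium collected 24 h after chemical dosing. Gain or loss of signal was fitted relative to DMSO.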

[3] = read-out: Interleukin-1 alpha (IL1a), IL1A (gene 3552); assay: BSK_BE3C_IL1a: BioMAP Diversity Plus: BE3C Assay for Interleukin-1 alpha (IL1a) Biomarker Activity (AID 2283016); details: primary human bronchial epithelial cells; actives raise or lower the signal
Outline: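 BE3C primary human bronchial epithelium; cpd 24 h; IL-1a by ELISA; bidirectional fit vs DMSO; parallel SRB (0.1% SRB, 10% TCA fix, 560 nm) for cytotoxicity.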

[4] = read-out: Monocyte Chemoattractant Protein-1 (MCP1), CCL2 (gene 6347); assay: BSK_3C_MCP1: BioMAP Diversity Plus: 3C Assay for Monocyte Chemoattractant Protein-1 (MCP1) Biomarker Activity (AID 2283017); details: primary human endothelial cells (HUVEC); actives raise or lower the signal
Outline: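 ELISA read-out of MCP-1 from human umbilical vein endothelial cell cultures harvested 24 h post-dosing. Gain or loss of signal was fitted relative to DMSO.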

[5] = read-out: Interleukin-8 (IL8), CXCL8 (gene 3576); assay: BSK_3C_IL8: BioMAP Diversity Plus: 3C Assay for Interleukin-8 (IL8) Biomarker Activity (AID 2283020); details: primary human endothelial cells (HUVEC); actives raise or lower the signal
Outline: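 ELISA read-out of IL-8 from human umbilical vein endothelium, measured 24 h after chemical dosing. Activity is expressed relative to DMSO negative control, with both increases and decreases fitted.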

[6] = BSK_3C_SRB: Viability Assessment in the BioMAP Diversity Plus: 3C Assay (AID 2283023); details: primary human endothelial cells (HUVEC);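 also: fitted both ways against DMSO so a hit may be signal rise or drop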
Outline: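 Absorbance at 560 nm of sulforhodamine B-stained (0.1%) total protein served as a cytotoxicity readout in human umbilical vein endothelial cells, 24 h after chemical treatment. Signal was fitted bidirectionally relative to DMSO.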

[7] = read-out: Pselectin, SELP (gene 6403); assay: BSK_4H_Pselectin: BioMAP Diversity Plus: 4H Assay for Pselectin Biomarker Activity (AID 2283026); details: primary human endothelial cells (HUVEC); actives raise or lower the signal
Outline: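 ELISA read-out of P-selectin on human umbilical vein endothelium after 24 h of dosing. Values derive from bidirectional fitting relative to DMSO. Parallel SRB protein staining flagged overt cytotoxicity.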

[8] = BSK_4H_SRB: Viability Assessment in the BioMAP Diversity Plus: 4H Assay (AID 2283027); details: primary human endothelial cells (HUVEC);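 also: cells exposed to compound for 24 h before staining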;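 as to AC50: curves fitted both ways versus DMSO so AC50 may be loss or gain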
Outline: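 Absorbance at 560 nm of SRB-stained total protein served as the viability read-out in confluent primary human umbilical vein endothelium 24 h after chemical treatment. Curves were fitted bidirectionally against DMSO as negative control.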

[9] = read-out: Human Leukocyte Antigen - DR isotype (HLADR), HLA-DRA (gene 3122); assay: BSK_BE3C_HLADR: BioMAP Diversity Plus: BE3C Assay for Human Leukocyte Antigen - DR isotype (HLADR) Biomarker Activity (AID 2283032); details: primary human bronchial epithelial cells; actives raise or lower the signal
Outline: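 ELISA read-out of HLA-DR on human lung bronchial epithelial primary cells, measured 24 h post-dosing. Both increases and decreases were scored relative to DMSO vehicle.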

[10] = read-out: Monokine induced gamma interferon (MIG), CXCL9 (gene 4283); assay: BSK_BE3C_MIG: BioMAP Diversity Plus: BE3C Assay for Monokine induced gamma interferon (MIG) Biomarker Activity (AID 2283035); details: primary human bronchial epithelial cells; actives raise or lower the signal
Outline: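 MIG level was determined by ELISA after 24 h chemical treatment of primary human bronchial epithelial cells. Values were fitted bidirectionally with DMSO as the negative control and activity baseline.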

[11] = read-out: Human Leukocyte Antigen - DR isotype (HLADR), HLA-DRA (gene 3122); assay: BSK_CASM3C_HLADR: BioMAP Diversity Plus: CASM3C Assay for Human Leukocyte Antigen - DR isotype (HLADR) Biomarker Activity (AID 2283043); details: primary human coronary artery smooth muscle cells; actives raise or lower the signal;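 also: cell-surface HLA-DR protein level quantified by ELISA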
[12] = read-out: Macrophage colony-stimulating factor (MCSF), CSF1 (gene 1435); assay: BSK_CASM3C_MCSF: BioMAP Diversity Plus: CASM3C Assay for Macrophage colony-stimulating factor (MCSF) Biomarker Activity (AID 2283044); details: primary human coronary artery smooth muscle cells; actives raise or lower the signal;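 also: M-CSF protein amount quantified by ELISA after 24 h exposure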
[13] = read-out: serum amyloid A (SAA), SAA1 (gene 6288); assay: BSK_CASM3C_SAA: BioMAP Diversity Plus: CASM3C Assay for serum amyloid A (SAA) Biomarker Activity (AID 2283049); details: primary human coronary artery smooth muscle cells; actives raise or lower the signal;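 also: SAA protein level quantified by ELISA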
[14] = BSK_CASM3C_SRB: Viability Assessment in the BioMAP Diversity Plus: CASM3C Assay (AID 2283050); details: primary human coronary artery smooth muscle cells;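 also: total protein by SRB staining as cytotoxicity measure in parallel cultures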
[15] = read-out: Vascular cell adhesion molecule 1 (VCAM1), VCAM1 (gene 7412); assay: BSK_CASM3C_VCAM1: BioMAP Diversity Plus: CASM3C Assay for Vascular cell adhesion molecule 1 (VCAM1) Biomarker Activity (AID 2283055); details: primary human coronary artery smooth muscle cells; actives raise or lower the signal;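 also: VCAM-1 protein level quantified by ELISA on the cells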
[16] = read-out: Collagen III, COL3A1 (gene 1281); assay: BSK_hDFCGF_CollagenIII: BioMAP Diversity Plus: hDFCGF Assay for Collagen III Biomarker Activity (AID 2283056); details: primary human foreskin fibroblasts; actives raise or lower the signal
Outline: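 ELISA read-out of collagen III from human skin fibroblast cultures sampled 24 h post-dosing. Values were derived by bidirectional fitting relative to the DMSO vehicle control.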

[17] = read-out: Interleukin-1 alpha (IL1a), IL1A (gene 3552); assay: BSK_KF3CT_IL1a: BioMAP Diversity Plus: KF3CT Assay for Interleukin-1 alpha (IL1a) Biomarker Activity (AID 2283070); details: primary human keratinocytes with fibroblasts; actives raise or lower the signal
Outline: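 Chemicals were dosed onto co-cultured human keratinocytes and foreskin fibroblasts, IL-1a was quantified by ELISA at 24 h, and activity was fitted in both directions relative to DMSO controls.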

[18] = read-out: Matrix Metallopeptidase 9 (MMP9), MMP9 (gene 4318); assay: BSK_KF3CT_MMP9: BioMAP Diversity Plus: KF3CT Assay for Matrix Metallopeptidase 9 (MMP9) Biomarker Activity (AID 2283074); details: primary human keratinocytes with fibroblasts; actives raise or lower the signal;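 as to AC50: MMP9 protein level quantified by ELISA in the co-culture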
Outline: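 Human keratinocyte/foreskin fibroblast co-culture; compound added; 24 h; MMP-9 by ELISA; bidirectional fit vs DMSO baseline.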

[19] = read-out: Monocyte Chemoattractant Protein-1 (MCP1), CCL2 (gene 6347); assay: BSK_LPS_MCP1: BioMAP Diversity Plus: LPS Assay for Monocyte Chemoattractant Protein-1 (MCP1) Biomarker Activity (AID 2283081); details: primary human HUVEC with PBMC; actives raise or lower the signal;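 as to AC50: co-culture stimulated with LPS; secreted MCP-1 protein quantified by ELISA in culture supernatant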
Outline: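 Human endothelial–PBMC co-cultures were dosed with chemical, then LPS-driven MCP-1 levels were quantified by ELISA at 24 h. Activity in either direction was fitted versus DMSO negative control.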

[20] = read-out: Tumor necrosis factor (Homo sapiens) (UniProt P01375); assay: BSK_LPS_TNFa: BioMAP Diversity Plus: LPS Assay for Tumour Necrosis Factor alpha (TNFa) Biomarker Activity (AID 2283085); details: primary human HUVEC with PBMC; actives raise or lower the signal;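 as to AC50: TNFa protein level quantified by ELISA in the co-culture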
Outline: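 Read-out is ELISA of TNFa in primary human endothelial cell–PBMC co-cultures at 24 h after compound. Activity in either direction was fitted against DMSO.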

Measured: AC50

Sequence of Tumor necrosis factor (Homo sapiens) (P01375 whole entry, looked up): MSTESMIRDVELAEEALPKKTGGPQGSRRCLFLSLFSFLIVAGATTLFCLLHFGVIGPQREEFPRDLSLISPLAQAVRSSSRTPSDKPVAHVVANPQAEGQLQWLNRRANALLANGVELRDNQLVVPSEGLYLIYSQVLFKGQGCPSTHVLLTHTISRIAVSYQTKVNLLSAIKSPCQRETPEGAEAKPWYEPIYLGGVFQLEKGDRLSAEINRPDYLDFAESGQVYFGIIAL

O=C(NCNC(=O)NC1C(=O)NC(=O)N1CO)NC1C(=O)NC(=O)N1CO (stereo not given)
inactive: [1]

CC1(C)[C@H](C(=O)O[C@H](C#N)c2cccc(Oc3ccccc3)c2)[C@@H]1C=C(Br)Br
inactive: [2] | [3] | [4] | [5] | [6] | [7] | [8] | [9] | [10] | [11] | [12] | [13] | [14] | [15] | [17] | [18] | [19] | [20]
active: [11] 11.1 µM | [15] 3.97 µM | [16] 7.51 µM and 4.58 µM

CCNCC
inactive: [1]

O=[N+]([O-])c1ccc(Cl)cc1
not listed: [1]
inactive: all other assays above

O=C1C=CC(=O)C=C1
active: [2] 33.2 µM | [3] 33 µM | [4] 20 µM | [5] 32.9 µM | [6] 28 µM | [7] 14.1 µM | [8] 28.7 µM | [9] 27 µM | [11] 10.9 µM and 20 µM | [12] 12.1 µM | [14] 4.88 µM | [15] 9.42 µM and 24.7 µM | [16] 20 µM | [17] 30.3 µM and 26.4 µM | [18] 20 µM and 11.6 µM | [19] 32.6 µM | [20] 31.7 µM and 18.7 µM
inactive: [2] | [3] | [4] | [5] | [6] | [7] | [8] | [9] | [10] | [12] | [13] | [14] | [19]

CC(Cc1ccc(C(C)(C)C)cc1)CN1C[C@@H](C)O[C@@H](C)C1 (stereo not given in full)
inactive: [1]

CCC(C)c1cc([N+](=O)[O-])cc([N+](=O)[O-])c1OC(=O)C=C(C)C (stereo not given)
active: [2] 9.89 µM | [3] 20.9 µM | [4] 12.8 µM | [5] 0.00641 µM | [6] 12.9 µM | [7] 7.89 µM | [8] 20 µM | [9] 11.8 µM | [10] 35.1 µM | [11] 5.31 µM | [12] 30.7 µM | [13] 20 µM | [14] 30.3 µM | [15] 20.5 µM | [16] 5.31 µM | [17] 22.8 µM | [18] 14.8 µM | [19] 13.4 µM | [20] 34.5 µM

COC(C)(C)CCC[C@H](C)C/C=C/C(C)=C/C(=O)OC(C)C
active: [2] 20 µM | [3] 7.52 µM | [4] 36.9 µM | [6] 31.1 µM | [7] 25.6 µM | [8] 32.4 µM | [9] 18.5 µM | [11] 20 µM | [12] 13.7 µM | [15] 20 µM | [16] 16.6 µM | [17] 24.1 µM | [18] 29 µM | [19] 29.6 µM | [20] 32.7 µM
inactive: [1] | [5] | [10] | [13] | [14]

CNC(=O)Oc1cc(C)c(SC)c(C)c1
active: [6] 20 µM | [11] 12.9 µM | [12] 13.3 µM | [14] 10.1 µM | [15] 20 µM
not listed: [1]
inactive: all other assays above

CCc1cc(C)cc(CC)c1-c1c(OC(=O)C(C)(C)C)n2n(c1=O)CCOCC2
active: [5] 0.0209 µM | [9] 3.97 µM | [11] 3.97 µM | [12] 0.975 µM | [13] 0.0822 µM
not listed: [1]
inactive: all other assays above
